In the library only some 21% were active in any assay of this set; here they are far more common.
VP16 counter – counter-screen for ROR gamma inhibitors: Gal4-VP16 reporter | Potency, µM (titrated, usually from 53.6 µM), without a hit: at the top dose activity, negative = inhibition, most hits filed as inhibitors | actives 3.5% (n = 310,000) | Drosophila S2 Gal4-VP16 UAS-luciferase, luminescence, 20 h;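 note: Gal4-VP16 expression switched on by copper sulfate through the metallothionein promoter; potency is the fitted concentration of half-maximal effect; nearly all actives have a fitted effect of over 50% in size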
TDP1 cell CPT – DT40-hTDP1 cell growth loss with CPT. chicken DT40 Tdp1-/-;hTDP1 cells + 20 nM CPT, ATP luminescence, 48 h. Potency, µM (titrated, usually from 46.2 µM), for the others: top-dose activity change, negative = growth inhibition, actives largely listed as inhibitors. actives 12% (n = 420,000). AID 686979; note: potency is the fitted concentration of half-maximal effect; nearly all actives have a fitted effect of over 55% in size
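Chicken DT40 Tdp1-/- cells stably complemented with human TDP1 were seeded at 400 cells/well in medium containing 20 nM camptothecin, exposed to pin-transferred compounds, and grown at 37 °C for at least 48 hr. Viability was read as ATP luminescence.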
IL1B secr inh – inflammasome signaling inhibition, IL-1 beta readout; THP-1 LPS/ATP IL-1B secretion, AlphaLISA, 16 h; active compounds read low; activity change, % at 57.5 µM; actives 4.7% (n = 360,000); AID 743279; in the data active = activity change below about -50%; inconclusive = mostly about -30% to -49%
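Secreted IL-1B measured by AlphaLISA bead assay after 16 h compound exposure of THP-1 cells; compounds (final up to 57.5 uM) added 1 h before LPS (250 ng/mL) and ATP (1.25 mM) stimulation; lower signal means less secretion.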
ELG1 repair inh – inhibitors of ELG1-dependent DNA repair in HEK293T cells; actives 2.3% (n = 330,000); AID 504467; HEK293T ELG1-luciferase reporter, luminescence, 16 h; DNA damage induced by 5-fluorouridine; Potency, µM (doses to about 46.1 µM), for inactives: at the top dose activity change, negative = inhibition, usual class: inhibitors; note: potency is the fitted concentration of half-maximal effect; nearly all actives have a fitted effect of over 55% in size
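Quantitative HTS, concentration-response format. 2,000 cells/well co-treated with 5-fluorouridine and compound, 16 hr in 5% CO2 at 37 °C; ONE-Glo luminescence read after 30 min.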
RORg inh – inhibitors of mouse ROR gamma transcriptional activity. P51450. Drosophila S2 Gal4-RORgamma UAS-luciferase reporter, 20 h. Potency, µM (series often up to 53.6 µM), without a hit: at the top dose activity change, negative = inhibition, hits mostly inhibitors. actives 5.4% (n = 310,000). AID 2551; note: potency is the fitted concentration of half-maximal effect; nearly all actives have a fitted effect of over 60% in size
Target sequence (P51450 whole entry, looked up, the tested form may be a part): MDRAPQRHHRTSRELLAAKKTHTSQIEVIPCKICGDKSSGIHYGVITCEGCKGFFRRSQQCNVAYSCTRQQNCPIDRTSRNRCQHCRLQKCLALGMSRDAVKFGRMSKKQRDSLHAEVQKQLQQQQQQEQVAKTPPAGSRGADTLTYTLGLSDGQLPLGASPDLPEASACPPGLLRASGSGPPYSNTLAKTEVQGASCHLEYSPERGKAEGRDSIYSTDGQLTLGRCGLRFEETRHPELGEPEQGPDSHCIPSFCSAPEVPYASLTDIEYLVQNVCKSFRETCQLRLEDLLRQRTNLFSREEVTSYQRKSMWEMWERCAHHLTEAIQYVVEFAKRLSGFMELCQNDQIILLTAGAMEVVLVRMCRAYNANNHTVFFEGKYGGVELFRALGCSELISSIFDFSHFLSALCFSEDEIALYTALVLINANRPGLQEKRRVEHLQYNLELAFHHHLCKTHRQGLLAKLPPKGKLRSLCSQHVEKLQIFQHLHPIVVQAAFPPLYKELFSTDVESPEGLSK
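Read-out: Photinus luciferase luminescence; inhibitors lower reporter signal. Insect Schneider cells with Gal4-ROR gamma fusion under metallothionein promoter, UAS reporter; 700 uM final copper sulfate induction, 20 hr, ambient temperature.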
DT40 TDP1 no CPT – qHTS for Inhibitors of human tyrosyl-DNA phosphodiesterase 1 (TDP1): qHTS in cells in absence of CPT; DT40 Tdp1-/- hTDP1 cells, no CPT, ATP luminescence, 48 h; Potency, µM (top dose mostly 46.2 µM), for inactives: at the highest dose activity change, negative = growth inhibition, most hits filed as inhibitors; actives 15% (n = 420,000); AID 686978, 2013; note: potency is the fitted concentration of half-maximal effect; nearly all actives have a fitted effect of over 55% in size
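Growth kinetics read by CellTiter-Glo luminescence after ≥48 hr at 37 °C. Cells: DT40 Tdp1-/- stably carrying human TDP1, 400 per well, compound exposure in the absence of CPT (DMSO vehicle).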
Active calls of the source: *; i = inactive; ? = inconclusive; . = no result shown. Unless noted, calls come from the whole dose curve; as a rule, active = well fitted curve in the direction sought with a large enough effect; inconclusive = small, poorly fitted or top-dose-only effect, or another doubt; inactive = no such curve, though single readings can be large; an effect the other way counts as inactive or inconclusive. % is set by controls: 0 for no effect and ±100 for the full control effect.

SMILES | VP16 counter | TDP1 cell CPT | IL1B secr inh | ELG1 repair inh | RORg inh | DT40 TDP1 no CPT
COCC(C)n1c(SCC(=O)NC(=O)Cc2ccccc2)nc2ccccc2c1=O (stereo not drawn) | . | ? | 3 | -8% | . | -21%
CCCCc1c(-c2cccc(Cl)c2)ncn1CCc1ccccc1OC | . | 8.2µM* | -58* | . | . | 8.2µM*
CCN1CCN(C(=O)c2cnn(-c3ncc4c(n3)-c3ccccc3CCC4)c2COC)CC1 | . | -10% | . | . | . | -23%
CC(=O)c1ccc(S(=O)(=O)Nc2ccc(C(=O)NCCCn3ccnc3)cc2)cc1 | . | 2% | -21 | 8% | . | 11%
Cc1c(N/C(=N/S(=O)(=O)c2cc([N+](=O)[O-])ccc2Cl)c2ccccc2)c(=O)n(-c2ccccc2)n1C | 26% | 12% | 0 | 11% | 2% | 3%
Cc1ccccc1CNC(=O)CN(c1cccc(C)c1C)S(C)(=O)=O | . | -27% | . | . | . | ?
CCc1c(C)nc2ncnn2c1N1CCCC(C(=O)Nc2cc(F)ccc2C)C1 (stereo not drawn) | -7% | 16µM* | -5 | -15% | 32% | 21µM*
COc1ccccc1N/C=C/c1onc(C)c1[N+](=O)[O-] | ? | -29% | -17 | ? | 11µM* | ?
Cc1nc2sccn2c(=O)c1S(=O)(=O)NCc1ccc(F)cc1 | . | 2% | . | . | . | -12%
CC(=O)n1cc(/C=N/NC(N)=S)c2ccccc21 | ? | ? | -15 | 19% | 4.5µM* | -102%
CC(=O)NC(NC(=S)Nc1ccccc1Br)C(Cl)(Cl)Cl (stereo not drawn) | -5% | 31% | -8 | 16% | ? | -18%
O=C(Nc1cccc(NC(=O)c2ccc(-c3ccc(Br)cc3)o2)c1)c1ccco1 | -23% | ? | 85 | 9.2µM* | ? | 13µM*
CCNC(=S)Nc1ccc(N2CCCCC2)cc1 | -68% | -27% | 7 | 0% | 13µM* | ?
CCCC(=O)NC(=S)N1CCN(c2ccc([N+](=O)[O-])cc2)CC1 | ? | -15% | 11 | ? | 3.2µM* | -22%
COCCn1c(=O)c(CCc2ccccc2)nc2cnc(Oc3ccc(OC)cc3)nc21 | -3% | -7% | . | . | ? | -19%
O=c1c2c(nc3c(-c4ccccc4)c[nH]n13)CCC2 | ? | ? | 18 | -16% | 6.3µM* | 16µM*
CCC(C(=O)Nc1cc(C)ccc1OC)n1nnc(C(=O)OC)c1C(=O)OC (stereo not drawn) | . | -1% | . | . | . | 15%
C=CCOc1ccc(CNn2cn[nH]c2=S)cc1 | ? | -3% | 6 | 16% | 13µM* | -5%
CCOc1ccc(-c2nonc2NC(=O)COc2ccc(C)c(C)c2)cc1OCC | . | -25% | . | . | . | -17%
CC1CCN(CC(O)COc2ccc(OCC(O)CN3CCC(C)CC3)cc2)CC1 (stereo not drawn) | 3% | ? | 1 | 1% | -17% | ?
CSc1ncccc1C(=O)NC1CCCc2c1cnn2-c1ccc(C)c(C)c1 (stereo not drawn) | ? | 8.2µM* | i | ? | ? | 7.3µM*
O=C(Nc1ccc(N2CCOCC2)cc1)c1cccc2c(Br)cccc12 | -23% | 4% | 4 | 15% | -26% | -8%
Cc1cc(C)nc(N2CCCC(C(=O)Nc3ccc4nc(C)c(C)nc4c3)C2)n1 (stereo not drawn) | -17% | ? | -4 | 12µM* | -1% | 13µM*
COc1ccc(-c2ccc(C(=O)NCc3ccncc3)c3occc23)c(C)c1 | . | 2.1µM* | -29 | . | . | 1.8µM*
CCCn1c(N)c(Sc2ccccc2)c(=O)n(CCC)c1=O | 1% | ? | 0 | -11% | 25% | 15µM*
SMILES | VP16 counter | TDP1 cell CPT | IL1B secr inh | ELG1 repair inh | RORg inh | DT40 TDP1 no CPT
CCOC(=O)C1CCN(C(=O)c2ccccc2Oc2ccccc2)CC1 | -6% | ? | 25 | -7% | 19% | ?
CCCn1ccc2c(OCC(=O)NCc3ccccc3Cl)cccc2c1=O | . | ? | . | . | . | 23µM*
CCc1ccc(OCC(=O)OCC(=O)c2ccc3c(c2)NC(=O)CO3)cc1 | -15% | -8% | 6 | 6% | -4% | -23%
CCOc1ccc(C(=O)NC(=S)Nc2ccccc2OC)cc1[N+](=O)[O-] | ? | -21% | -13 | -12% | 7.1µM* | -28%
COc1ccc(-c2csc(C(C)(O)c3ccccc3)n2)cc1 (stereo not drawn) | . | 16µM* | -16 | . | . | ?
COCCN(CCOC)Cc1cc(=O)oc2ccccc12 | . | -4% | 0 | . | . | 0%
O=C(NCCc1ccccc1)c1ccc(CS(=O)(=O)Cc2ccccc2F)o1 | -2% | -16% | 0 | ? | 33% | ?
OC(c1ccccc1)(c1ccccc1)C1CCN(CCCOc2ccc3c(c2)CCCC3)CC1 | . | 4.1µM* | -115* | . | . | 5.2µM*
CCOc1cccc2cc(C(=O)N3CC(C)OC(C)C3)c(=O)oc12 (stereo not drawn) | -2% | 6% | -4 | -7% | -5% | -16%
Cc1nnc(SCC(=O)NC2CCCC2)n1C(C)C | 3% | 3% | -8 | 17% | -8% | 1%
Cc1cccc(-c2noc(CCCC(=O)NC3CCCC3)n2)c1 | ? | ? | 27 | -28% | 30% | ?
CCCCCCCCN1[C@@H](CC(C)=O)c2ccc(/C=C/C(C)=O)cc2S1(=O)=O | . | 4µM* | . | . | . | 5.6µM*
COCCCNC(=O)c1oc2ccc(S(=O)(=O)N3CCOCC3)cc2c1C | -1% | 1% | 6 | 6% | 14% | -23%
CCc1ccc(/C=N/NC(=O)c2cc(-c3ccncc3)nc3ccccc23)s1 | 5.6µM* | 4.6µM* | 38 | ? | 2µM* | 3.3µM*
Cc1ccc(S(=O)(=O)N2CCC(C(=O)Nc3ccncc3)CC2)cc1 | . | ? | 14 | ? | . | ?
O=C(SCC(O)C(O)CS)c1cccs1 (stereo not drawn) | -6% | -1% | 0 | 14% | 13% | -3%

Screens from PubChem BioAssay.
